{"source": "PubChem BioAssay AID1626", "about": "(SRMLSC, 2009)", "note": "Among all 220,000 compounds or so, about 2,000 (0.91%) were called active. Roughly 2% stayed inconclusive and do not appear here. Not all results are given here. Entries with a potency or affinity are not part of this list. A number with no mark means an inactive call. No stated cut-off is given here; in the data, inconclusive means inhibition above about 80% without an active follow-up result; inactive means below that; test concentration not stated here.", "data": [{"assay": "M. tuberculosis H37Rv growth inhibitors, H37Rv strain (AID 1626);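 further: bacteria incubated seven days before Alamar blue readout; 0% = bacteria only wells and 100% = bacteria with antibiotic wells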", "conditions": "stronger effect = higher value, concentration not given here", "units": {"inhibition": "%"}, "values": [{"molecule": "Cc1nnc(NC(=O)NCN2C(=O)C3C4C=CC(C4)C3C2=O)s1", "note": "(stereo not drawn)", "inhibition": -8.61}, {"molecule": "CCN(CC)P(=O)(Oc1ccccc1)Oc1ccccc1", "inhibition": 7.92}, {"molecule": "C#CCOCCOCCOCCNc1nc(N2CCN(C(=O)[C@H](C(C)C)n3cc(CCO)nn3)CC2)nc(N2CCN(C(=O)[C@H]([C@@H](C)CC)n3cc(CCCCN)nn3)CC2)n1", "inhibition": 1.48}, {"molecule": "Cc1cccc2nc(-c3cccc(NC(=O)Cc4ccccc4)c3)cn12", "inhibition": 10.1}, {"molecule": "c1cncc(CSc2nnc3ccc(-c4ccco4)nn23)c1", "inhibition": -0.26}, {"molecule": "Cc1ccc(NC(=O)CSc2nnnn2C)cc1S(=O)(=O)N(C)C", "inhibition": -2.13}, {"molecule": "Nc1nc(SCC(=O)Nc2ccc(Br)cc2F)n[nH]1", "inhibition": 0.13}, {"molecule": "O=C(CSc1ncn[nH]1)Nc1ccc([N+](=O)[O-])cc1Br", "inhibition": 10.6}, {"molecule": "CN(C)CCCCOc1ccc(Br)cc1Cl", "inhibition": 6.22}, {"molecule": "CC(C)OC(=O)CSc1nc(N)c(C#N)c(-c2cccs2)c1C#N", "inhibition": 40.9}, {"molecule": "CCCCOC(=O)CSc1nc(N)c(C#N)c(-c2ccc(OCC)cc2)c1C#N", "inhibition": 57.9}, {"molecule": "CC(=O)CSc1nc(N)c(C#N)c(-c2cccs2)c1C#N", "inhibition": -7.14}, {"molecule": "CCCCOc1ccc(-c2c(C#N)c(N)nc(SCC(N)=O)c2C#N)cc1", "inhibition": -5.04}, {"molecule": "CC(C)OC(=O)CSc1nc(N)c(C#N)c(-c2ccco2)c1C#N", "inhibition": 53.1}, {"molecule": "N#Cc1c(N)nc(SCC(=O)OCc2ccccc2)c(C#N)c1-c1ccco1", "inhibition": 74}, {"molecule": "CCOC(=O)CC(=O)CSc1nc(N)c(C#N)c(-c2ccc(F)cc2)c1C#N", "inhibition": -2.96}, {"molecule": "CCOC(=O)CC(=O)CSc1nc(N)c(C#N)c(-c2ccc(Cl)cc2)c1C#N", "inhibition": -8.64}, {"molecule": "Cc1ccc(-n2c(O)c(C=NCCN3CCOCC3)c(=O)[nH]c2=O)cc1", "inhibition": 2.96}, {"molecule": "CCCc1nnc(NC(=O)Nc2ccc(OC)cc2)s1", "inhibition": -1.18}, {"molecule": "COc1ccc(S(=O)(=O)N2CCOCC2)cc1Cl", "inhibition": 5.97}, {"molecule": "Cc1ccc(N2C(=O)NC(=O)/C(=C/c3cnn(-c4ccc(C)cc4)c3)C2=O)cc1", "inhibition": 79.9}, {"molecule": "CCCN1C(=O)c2cc(C(=O)Nc3ccc(OC)c(OC)c3)ccc2C1Nc1ccc(OC)c(OC)c1", "note": "(stereo not drawn)", "inhibition": 4.17}, {"molecule": "CCn1cc(C(=O)N2CCCCC2)c2ccccc21", "inhibition": -0.75}, {"molecule": "Cn1c(=O)oc2cc(S(=O)(=O)N3CCC4(CC3)OCCO4)ccc21", "inhibition": -6.19}, {"molecule": "O=C(CSc1nnc(-c2ccncc2)n1Cc1ccco1)OC1CCCCC1", "inhibition": 0.38}, {"molecule": "CCC(C)(C)n1nnnc1C(c1ccncc1)N1CCN(c2cccc(OC)c2)CC1", "note": "(stereo not drawn)", "inhibition": -11.7}, {"molecule": "Cc1cc(NC(=O)CSc2nc(C(C)C)nc3c2c(=O)n(C)c(=O)n3C)no1", "inhibition": -4.22}, {"molecule": "Cc1nc(SCC(=O)NCc2ccco2)c2c3c(sc2n1)CCCC3", "inhibition": -8.98}, {"molecule": "Cc1cc(NC(=O)CSc2nc(C(C)C)nc3sc(C)c(C)c23)no1", "inhibition": -4.44}, {"molecule": "Cc1cc(NC(=O)CSc2nc(C3CC3)nc3sc4c(c23)CCC(C)C4)no1", "note": "(stereo not drawn)", "inhibition": -2.86}, {"molecule": "COc1ccccc1/C=C/C(=O)NCC(=O)N/N=C/c1ccccc1[N+](=O)[O-]", "inhibition": -1.7}, {"molecule": "CN(C)S(=O)(=O)c1ccc(C(=O)OCC(=O)Nc2sc3c(c2C#N)CCCCC3)cc1", "inhibition": -0.67}, {"molecule": "CC(C)(C)c1ccc(-c2noc(-c3ccc4c(c3)CCO4)n2)cc1", "inhibition": 10.1}, {"molecule": "Nc1c(N(CCO)C(=O)COc2ccc(Cl)cc2)c(=O)[nH]c(=O)n1Cc1ccccc1", "inhibition": -6.77}, {"molecule": "Cc1ccc(Nc2nc(N)c([N+](=O)[O-])c(N3CCC(C)CC3)n2)cc1C", "inhibition": 10.8}, {"molecule": "O=c1cc(NCc2ccccc2)nc2ccccn12", "inhibition": 4.08}, {"molecule": "O=C(CSc1ccccn1)Nc1ccc(NC(=O)CSc2ccccn2)cc1", "inhibition": -2.88}, {"molecule": "COc1ccc(NC(=O)CSc2ccccn2)cc1OC", "inhibition": -4.19}, {"molecule": "Cn1ccnc1SCC(=O)Nc1ccc2ccccc2c1", "inhibition": 11.1}, {"molecule": "COc1ccc(NC(=O)CSc2ccccn2)cc1", "inhibition": 7.31}, {"molecule": "COc1cccc(NC(=O)CSc2ccccn2)c1", "inhibition": -1.36}, {"molecule": "CC(=O)Nc1ccc(NC(=O)CSc2ccccn2)cc1", "inhibition": 7.17}, {"molecule": "O=C(CSc1ccccc1)Nc1ccncc1", "inhibition": 0.82}, {"molecule": "O=C(CSc1ccccn1)Nc1ccc2c(c1)C(=O)c1ccccc1C2=O", "inhibition": 2.78}, {"molecule": "O=C(NCc1ccccn1)/C(=N/O)c1ccccc1", "inhibition": 1.57}, {"molecule": "COc1ccc(N2C(=O)NC(NC(=O)c3cccnc3)(C(F)(F)F)C2=O)cc1", "note": "(stereo not drawn)", "inhibition": -4.91}, {"molecule": "Cc1nccc(-c2cc(-c3ccc(Cl)cc3Cl)no2)n1", "inhibition": 0.59}, {"molecule": "Cc1onc(-c2ccccc2)c1C(=O)NNC(=S)NC(=O)/C=C/c1cccs1", "inhibition": 5.26}, {"molecule": "O=C(N/N=C/c1cc([N+](=O)[O-])ccc1O)C1CC1", "inhibition": 9.15}, {"molecule": "Cc1nn(-c2ccc(F)cc2)c2sc(C(=O)OC3CCOC3=O)cc12", "note": "(stereo not drawn)", "inhibition": -1.05}, {"molecule": "Cc1ccc(S(=O)(=O)Nc2ccc3c(c2)nc(C)n3C)cc1", "inhibition": 2.7}, {"molecule": "O=C1/C(=C/c2cccs2)COc2ccccc21", "inhibition": 4.75}, {"molecule": "COc1ccc(/C=C2/CCc3ccccc3C2=O)cc1OC", "inhibition": 5.56}, {"molecule": "CNc1ccc(/C=C2\\COc3ccccc3C2=O)cc1[N+](=O)[O-]", "inhibition": 10.8}, {"molecule": "COc1ccc(/C=C2\\Cc3ccccc3C2=O)cc1OC", "inhibition": 4.06}, {"molecule": "COc1cc(/C=C2\\COC/C(=C\\c3cc(OC)c(OC)c(OC)c3)C2=O)cc(OC)c1OC", "inhibition": 21.1}, {"molecule": "COc1cc(/C=C2/CC/C(=C/c3ccc(O)c(OC)c3)C2=O)ccc1O", "inhibition": -0.8}, {"molecule": "CCC(C)NC(=O)CSc1nc2ccccc2c(=O)n1CCCC(=O)NCC1CCCO1", "note": "(stereo not drawn)", "inhibition": -0.9}, {"molecule": "Cc1nn(Cc2ccccc2)c(Cl)c1C(=O)OCC#N", "inhibition": 2.96}, {"molecule": "Cc1cccc(NC(=O)CSc2ccc(C(N)=O)cc2[N+](=O)[O-])c1C", "inhibition": -7.31}, {"molecule": "O=C(O)CCC(=O)Nc1ccccc1C(=O)NCc1ccco1", "inhibition": -1.28}, {"molecule": "Cc1ccc(NC(=S)N/N=C2/CCCCc3ccccc32)cc1", "inhibition": -0.29}, {"molecule": "COc1ccc2nc(NC(=O)CSc3nnc(-c4ccoc4C)n3C)sc2c1", "inhibition": 0.74}, {"molecule": "COCCOC(=O)c1c(NC(=O)CN2CCc3ccccc32)sc(C(N)=O)c1C", "inhibition": 6.77}, {"molecule": "CCn1cc(C(=O)O)c(=O)c2cnc(N3CCN(C(=S)Nc4ccccc4C(F)(F)F)CC3)nc21", "inhibition": -8}, {"molecule": "O=C(O)C(Cc1c[nH]c2ccccc12)N1Cc2ccccc2C1=O", "note": "(stereo not drawn)", "inhibition": -8.14}, {"molecule": "CC(C)CNC(=O)NC1C(NC(=O)NCC(C)C)N(C)C(=O)N1C", "note": "(stereo not drawn)", "inhibition": -2.11}, {"molecule": "O=C(Nc1ccc(N2CCOCC2)cc1)c1cc2c(s1)CCCC2", "inhibition": -7.27}, {"molecule": "COc1ccc2nc(/N=C\\N(C)C)sc2c1", "inhibition": 5.98}, {"molecule": "COc1ccc2nc(N=Nc3c(O)ccc4ccccc34)sc2c1", "inhibition": 13.7}, {"molecule": "CC(C)(C)C(=O)NNC(=O)c1cc2sccc2s1", "inhibition": 13.2}, {"molecule": "CCCS/C(N)=N/N=C/c1ccccc1O", "inhibition": 4.15}, {"molecule": "CCOc1ccccc1C(=O)N1CCN(C(c2ccccc2)c2ccccc2)CC1", "inhibition": 0.97}, {"molecule": "CC(=O)c1ccccc1OCC(O)CN1CCN(CCN2C(=O)c3cccc4cccc(c34)C2=O)CC1", "note": "(stereo not drawn)", "inhibition": 39.8}, {"molecule": "CC1=CC(=O)N(c2ccc(C)cc2)C1c1ccc(Cl)cc1", "note": "(stereo not drawn)", "inhibition": 11.2}, {"molecule": "Cc1ccc2c(c1)c1c(n2CC(O)CNC(C)(C)C)CCCC1", "note": "(stereo not drawn)", "inhibition": 3.21}, {"molecule": "Cc1ccc2c(c1)c1c(n2CC(O)CNC2CCCC2)CCCC1", "note": "(stereo not drawn)", "inhibition": 27.5}, {"molecule": "COc1ccc(OC)c(NC(=O)CCc2c[nH]c3ccccc23)c1", "inhibition": 11.6}, {"molecule": "Cc1ccccc1C(=O)Nc1nnc(-c2cccnc2)o1", "inhibition": 20.8}, {"molecule": "Cc1ccc(NC(=O)Nc2nnc(-c3ccccc3)o2)cc1", "inhibition": 3.09}, {"molecule": "COc1ccc(-c2nnc(NC(=O)C3CC3)o2)cc1", "inhibition": 14.1}, {"molecule": "COc1ccc(NC(=O)c2cc(Cl)ccc2Cl)c([N+](=O)[O-])c1", "inhibition": 0.17}, {"molecule": "Cc1ccccc1C(=O)Nc1nnc(-c2ccncc2)o1", "inhibition": 1.04}, {"molecule": "COc1ccc(-c2nnc(NC(=O)C(C)C)o2)cc1", "inhibition": 28.3}, {"molecule": "COc1ccc(Oc2ccc(NC(=O)c3ccccc3C)cc2)cc1", "inhibition": 9.33}, {"molecule": "CCSc1nnc(-c2ccc(OC)cc2)o1", "inhibition": 10.5}, {"molecule": "O=C(N/N=C/c1ccc2c(c1)OCO2)c1cc(-c2ccccc2Cl)nc2ccccc12", "inhibition": 4.7}, {"molecule": "CSc1ccc(/C=C/C(=O)OCC(=O)NC(C)C)cc1", "inhibition": 0.59}, {"molecule": "O=C(Nc1ccccc1)NC1CCN(Cc2ccccc2)CC1", "inhibition": -1.63}, {"molecule": "O=C(Cn1c(=O)n(CC2CCCO2)c(=O)c2ccccc21)c1ccccc1", "note": "(stereo not drawn)", "inhibition": 1.39}, {"molecule": "O=C(CCCSc1nc2sc3c(c2c(=O)[nH]1)CCC3)NCCO", "inhibition": -2.38}, {"molecule": "O=C(NNC(=O)c1cccnc1)Nc1ccc(Cl)c(Cl)c1", "inhibition": -1.69}, {"molecule": "C=CCn1c(SCn2nnc3ccccc3c2=O)nc2scc(-c3cccs3)c2c1=O", "inhibition": -6.52}, {"molecule": "COc1cc(CCC(O)CC(=O)CCc2ccccc2)ccc1O", "note": "(stereo not drawn)", "inhibition": -13}, {"molecule": "COc1ccc(-c2nnc(-c3ccc(OCC(C)C)cc3)o2)cc1", "inhibition": -2.52}, {"molecule": "O=C(Nc1nn[nH]n1)c1cccc([N+](=O)[O-])c1", "inhibition": 2.86}, {"molecule": "CCOC(=O)CNC(=O)Nc1nnc(-c2ccc(OCC)cc2)o1", "inhibition": -3.79}, {"molecule": "O=C(Nc1nnc(-c2cccnc2)o1)c1cccc([N+](=O)[O-])c1", "inhibition": 74.6}]}]}
